High-throughput results: PubChem BioAssay, National Center for Advancing Translational Sciences (NCATS)
A selection: hits, their analogues and other compounds. The true share with any hit is near 12%.
G9a block: inhibitors of human histone lysine methyltransferase G9a; Q96KQ7; G9a H3K9 monomethylation, AlphaScreen, 2 h; Potency, µM (titrated, usually from 102 µM), without a hit: top-dose activity, negative = inhibition, usual class: inhibitors; actives 8.8% (n = 350,000); AID 504332; note: % is set by controls: 0 for no effect and ±100 for the full control effect; nearly all actives have a fitted effect of over 75% in size
Target sequence (Q96KQ7 913-1193 limits assumed): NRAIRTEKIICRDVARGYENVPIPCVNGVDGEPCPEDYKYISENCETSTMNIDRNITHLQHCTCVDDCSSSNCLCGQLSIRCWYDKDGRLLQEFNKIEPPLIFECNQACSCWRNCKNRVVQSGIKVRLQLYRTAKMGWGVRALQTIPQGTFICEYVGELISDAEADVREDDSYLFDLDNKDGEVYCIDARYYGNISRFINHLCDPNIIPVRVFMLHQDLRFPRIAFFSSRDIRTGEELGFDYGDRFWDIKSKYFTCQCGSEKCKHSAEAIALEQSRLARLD
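Compounds were preincubated with 20 nM G9a for 15 min, after which biotinylated H3K9 peptide (500 nM) and SAM (20 uM) started a 2 h room-temperature reaction. Monomethylated product was quantified by antibody-based AlphaScreen chemiluminescence.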
HP1b chromo inh: HP1-beta chromodomain-methylated histone interaction inhibition; Potency, µM (top dose mostly 114 µM), for inactives: at the highest dose activity change, negative = inhibition, most hits filed as inhibitors; actives 0.56% (n = 390,000); AID 540317; AlphaScreen HP1-beta / biotin-H3K9me3 peptide binding; note: nearly all actives have a fitted effect of over 70% in size
Target sequence (P83916 whole entry, looked up): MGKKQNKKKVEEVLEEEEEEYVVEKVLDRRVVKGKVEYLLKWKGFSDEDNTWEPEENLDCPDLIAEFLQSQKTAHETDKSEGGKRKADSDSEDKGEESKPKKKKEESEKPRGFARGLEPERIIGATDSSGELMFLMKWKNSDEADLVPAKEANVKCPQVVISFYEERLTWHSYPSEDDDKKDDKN
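Compound inhibition of the preformed complex between 50 nM HP1-beta and 50 nM biotinylated H3K9me3 peptide was read by AlphaScreen. Buffer was PBS pH 7.4 with 0.01% Tween-20. Incubations ran 30 min at room temperature, with 10 ug/mL donor/acceptor beads.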
JMJD2A Tudor inh: JMJD2A Tudor domain (human) inhibition. Potency, µM (top dose mostly 114 µM), for inactives: top-dose activity change, negative = inhibition, most hits filed as inhibitors. AlphaScreen JMJD2A-Tudor / H3K4me3 peptide binding. actives 4.4% (n = 390,000). O75164; note: % is set by controls: 0 for no effect and ±100 for the full control effect; nearly all actives have a fitted effect of over 50% in size
L3MBTL1 inh: inhibitors of human L3MBTL1; Q9Y468; AID 485360; actives 0.66% (n = 230,000); AlphaScreen L3MBTL1–H3K9me1 peptide binding; Potency, µM (titrated, usually from 57.1 µM), inactives show top-dose activity, negative = inhibition, most hits filed as inhibitors; note: % is set by controls: 0 for no effect and ±100 for the full control effect; nearly all actives have a fitted effect of over 60% in size
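L3MBTL1 (50 nM) pre-complexed 30 min with biotinylated H3(1-15)K9me1 peptide (75 nM), then compounds added for 30 min at room temperature; AlphaScreen streptavidin donor/nickel chelate acceptor beads (10 ug/mL final) read after 30 min dark incubation.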
BAZ2B inh: inhibitors of human BAZ2B bromodomain. Q9UIF8. AlphaScreen BAZ2B-H3K14Ac peptide displacement. Potency, µM (titrated, usually from 114 µM), inactives show top-dose activity change, negative = inhibition, usual class: inhibitors. actives 4.4% (n = 360,000); note: % is set by controls: 0 for no effect and ±100 for the full control effect; nearly all actives have a fitted effect of over 60% in size
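Protein-peptide AlphaScreen: BAZ2B 50 nM, b-H3K14Ac 50 nM, 1x PBS pH 7.4 + 0.01% Tween-20. Preincubation 30 min RT; cpd 30 min RT (top 110 uM); beads 20 min RT, light-protected.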
Sfp PPTase inh: Sfp phosphopantetheinyl transferase inhibition; Q9F4F7; Biochemical Sfp PPTase activity, qHTS; Potency, µM, without a hit: largest response in the series, negative = inhibition, most hits filed as inhibitors; actives 3.5% (n = 310,000);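 note: the enzyme is Sfp with the accession as filed and its product quenches rhodamine fluorescence; 0% = enzyme reaction without inhibitor and -100% = no enzyme wells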
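Sfp 15 nM + cpd, 15 min RT; start w/ rhodamine-CoA 5 uM, BHQ-2-YbbR 12.5 uM (final); 50 mM Hepes pH 7.6, 10 mM MgCl2, 0.01% NP-40, 0.01% BSA; read 525/598 nm at 0 and 30 min.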
* marks the source's active call; other numbers are inactive results; ? = inconclusive; . = no result given; [ ] = dose if it differs, or a comment. Calls come from the whole dose curve; as a rule, active = well fitted curve in the direction sought with a large enough effect; inconclusive = small, poorly fitted or top-dose-only effect, or another doubt; inactive = no such curve, though single readings can be large; an effect the other way counts as inactive or inconclusive. Potency is the fitted concentration of half-maximal effect.

SMILES | G9a block | HP1b chromo inh | JMJD2A Tudor inh | L3MBTL1 inh | BAZ2B inh | Sfp PPTase inh
O=C(NCc1ccncc1)c1ccc(Oc2ccccc2)cc1 | 15% | 1% | 13µM* | -4% | -14% | -6%
CN1CCN(CC(C)(C)NS(=O)(=O)c2ccccc2)CC1 | . | 9% | -5% | 6% | . | .
Cc1cnc(CNc2cc(-c3ccccc3Cl)ncn2)cn1 | -30%[0.501 µM] | . | . | . | . | -2%
Cc1ccc(-c2nc(CSc3nnc(C)n4c3cc3occc34)c(C)o2)cc1 | -4%[59 µM] | 24% | -16% | . | -15% | .
S=c1[nH]nc(-c2ccco2)n1/N=C/C(Cl)=C/c1ccccc1 | 4.5µM* | ? | ? | -11% | ? | ?
Clc1ccc(-c2nnc(-c3ccc(Br)cc3)c(N3CCSCC3)n2)cc1 | 40%[12.7 µM] | 3% | -22% | -4% | ? | 5%
O=C(Nc1ccc(Oc2c(F)c(F)c(F)c(F)c2F)cc1)OC1CCN2Cc3ccccc3N=C12 (stereo unspecified) | 17%[59 µM] | 57% | -8% | . | -4% | -6%
C/C=C/C=C/C(=O)N1CC2(CC(c3cccc(NC(=O)CCCCC)c3)=NO2)C[C@H]1C(N)=O (stereo partly specified) | ? | -4% | -28% | . | -6% | 22µM*
COc1ccc(NC(=S)N2CCN(Cc3ccco3)CC2)c(OC)c1 | -10%[59 µM] | 21% | -12% | -1% | -1% | 7%
Cc1ccc(S(=O)(=O)Nc2cc(C(C(=O)OC(C)C)C(=O)C(F)(F)F)c(O)c3ccccc23)c(C)c1 (stereo unspecified) | 40µM* | -11% | -29% | -7% | ? | 56µM*
NS(=O)(=O)c1ccc(NCC2COc3ccccc3O2)c([N+](=O)[O-])c1 (stereo unspecified) | 50µM* | -21% | -32% | -15% | -35% | 12%
Cc1ccc(CNC(=O)CS(=O)Cc2nc(-c3cccs3)oc2C)cc1 (stereo unspecified) | 50µM* | 20% | -26% | . | -5% | 8%
CCOc1ccc(CNC(=O)c2cc3ccccn3n2)cc1 | -5%[59 µM] | -13% | -20% | . | 1% | .
O=C(CO/N=C/c1cccc([N+](=O)[O-])c1)Nc1ccc2ccccc2c1 | 0.89µM* | 6% | -26% | . | ? | ?
COCCCn1c(SCC(=O)Nc2ccc(F)cc2)nc2c(sc3ccccc32)c1=O | -1%[59 µM] | -12% | -15% | . | -4% | .
O=C(c1cc(C(F)(F)F)cc(C(F)(F)F)c1)N1CCC2(CCCN(c3ccncc3)C2)CC1 | 6%[12.7 µM] | . | . | . | . | 8%
COc1cccc(C(=O)CSc2nnc(CNc3nc(-c4ccccc4)cs3)n2C)c1 | 8.9µM* | -19% | -31% | -5% | -14% | -3%
CN(CC(=O)Nc1ccc(F)cc1)C(=O)COC(=O)C1CCN(c2ccc(C(F)(F)F)cn2)CC1 | 79µM* | 30% | -41% | 0% | -5% | .
COc1cccc(CNC(=O)CNS(=O)(=O)c2ccc(Br)s2)c1 | 30% | 28% | -8% | . | -11% | 8%
COc1ccc(/C(C)=N/N2CCCCC2)c(O)c1 | 8% | 40% | 14% | . | 2% | 7%
Cc1ccc(CN2CCSc3ccc(C(=O)N4CCN(c5ccc(Cl)cc5)CC4)cc32)cc1 | 3.2µM* | 6% | ? | . | -37% | .
CCOC(=O)C1=C(C)OC(N)=C(C#N)C1c1cccc(C)c1 (stereo unspecified) | 11%[0.501 µM] | 16% | -18% | -2% | -22% | -3%
O=C(CSc1nc(CCC2CCCC2)nc2ccccc12)NCc1ccc2c(c1)OCO2 | 17%[59 µM] | 44% | -10% | 17% | 5% | 6%
CC1=Nc2ccccc2/C1=C/c1c(N)n2c(S(=O)(=O)C(C)C)nsc2nc1=O | 13% | 4% | -20% | . | ? | -7%
CC(=O)[C@@H]1[C@H]2[C@H](C(=O)[C@H]3OC[C@@H]2O3)[C@H]2C=Cc3ccccc3N21 | . | . | . | . | . | 45µM*
SMILES | G9a block | HP1b chromo inh | JMJD2A Tudor inh | L3MBTL1 inh | BAZ2B inh | Sfp PPTase inh
Cc1ccc(S(=O)(=O)N2CN(Cc3ccco3)c3nc4ccccc4nc32)cc1 | 32µM* | 10% | ? | -3% | -28% | -29%
COc1ccc(S(=O)(=O)NC2CCSc3ccccc32)cc1OC (stereo unspecified) | 50µM* | 10% | -26% | . | 1% | 18%
O=C(CSc1nc2scc(-c3ccccc3)c2c(=O)[nH]1)Nc1ccccc1 | . | 32% | -25% | . | 0% | -10%
COc1cc2c(cc1OC)CN(CC(=O)NC(=O)NCc1ccccc1)CC2 | 56µM* | 34% | -17% | 7% | -15% | -8%
CCC(Sc1ncccc1Nc1ccccn1)C(=O)O (stereo unspecified) | . | 37% | -14% | . | . | .
Cc1ccccc1CN1CCN(C/C=C/c2ccccc2)CC1 | ? | ? | 3.2µM* | . | -31% | ?
O=C(NCc1ccncc1)C1CCN(S(=O)(=O)c2ccccc2)CC1 | -32% | 33% | -7% | -3% | -6% | .
O=C(Nc1ccc(Cl)cc1)c1ccc2c(c1)N(Cc1ccccc1)C(=O)c1ccccc1S2(=O)=O | 8%[59 µM] | 57% | -19% | . | 14% | .
O=C(O)C1=C(CSc2nnnn2CS(=O)(=O)O)CS[C@@H]2[C@H](NC(=O)[C@H](O)c3ccccc3)C(=O)N12 | ? | . | . | . | . | 79µM*
CC(C)(C)SC(=O)C[C@@H]1NS(=O)(=O)OC2CCCCC21 (stereo partly specified) | -10% | 17% | -18% | 3% | -3% | 24%
CCc1ccc(CNC(=O)Cc2ccc(NC(=O)N3CCSc4ncccc43)cc2)cc1 | ? | 40% | -15% | . | -3% | .
COc1ccc(OCc2nc3c4cc(OC)c(OC)cc4nc(=S)n3[nH]2)cc1 | 1µM* | 34% | -20% | 9% | 10% | -2%
Cc1ccc(NC(=O)CN2C(=O)COc3ccc(S(=O)(=O)N4CCCCC4)cc32)cc1N(C)C | -39%[59 µM] | 14% | -25% | . | -39% | .
O=c1cc(O)n(-c2ccccc2)c(=S)[nH]1 | 18µM* | -5% | -20%[11.4 µM] | 9% | 1% | 35µM*
O=[N+]([O-])c1cc(-c2csc(NCCc3nc4cc(C(F)(F)F)ccc4n3CCCO)n2)ccc1Cl | . | 2% | 45µM* | . | . | .
O=c1c(-c2ccc(O[C@@H]3O[C@H](CO)[C@@H](O)[C@H](O)[C@H]3O)cc2)coc2cc(O)cc(O)c12 | . | . | . | . | . | 27%
CC(C)c1ccc(NC2CCCN(C(=O)c3ccc4nccnc4c3)C2)cc1 (stereo unspecified) | 79µM* | 13% | -25% | . | -26% | 13%
Cc1ccc(-c2nnc(-c3cccc(Br)c3)o2)cc1 | 11%[59 µM] | -7% | 50µM* | 13%[11.4 µM] | 8% | 18%
COc1cc(C2CC(=O)Nc3c2c(C)nn3-c2nncc(-c3ccccc3)n2)cc(OC)c1OC (stereo unspecified) | -11%[59 µM] | 19% | -30% | . | -14% | .
CCOC(=O)/C(=C\C=C1/Sc2ccccc2N1CC)C(C)=O | ? | 11% | -30% | -13% | -35% | -3%
COCCNC(=O)c1ccccc1NC(=O)c1ccccc1SC | 4.5µM* | 17% | -6% | -9% | -13% | 56µM*
Cc1cc(C2=NNC(=NCCc3ccccc3)SC2)c(C)n1-c1c(C)n(C)n(-c2ccccc2)c1=O | -11%[59 µM] | -7% | -10% | . | -9% | -23%
